In ChEMBL document CHEMBL3988442, “University of Dundee, Small-Polar-MMV Screening Library” (2021):
Hit rate of the full screen: of about 48,000 compounds, about 13,000 (27%) showed an effect of 50% or more. This is one part of the list.

These compounds were tested on Wolbachia pipientis (assay: Anti-Wolbachia Cell-Based Screen). Details: 5 µM.
Format: functional
Parameters: scale not given: in the data most compounds retested in dose-response had high values

| Compound | Percent Effect |
| --- | --- |
| CC1(C)OCC(CNC(=O)c2cnn(-c3cccc(Cl)c3Cl)c2N)O1 (configuration not stated) | 190.2% |
| Cc1nnc(CN(C)C2CCN(Cc3nnc(C4CCC4)o3)C2)n1C (configuration not stated) | 92.95% |
| CCc1nc(NS(=O)(=O)c2cc(C)c(F)cc2Cl)no1 | -1.735% |
| CCOc1ncccc1NC(=O)NCC(O)c1ccccc1OC (configuration not stated) | -2.656% |
| Cc1nc(CN2C(=O)CCC23CCN(Cc2cccn2C)CC3)cs1.O=C(O)C(F)(F)F.O=C(O)C(F)(F)F | 110.4% |
| O=C(c1ccc(NC2CC2)nc1)N1CCC(Nc2cccnn2)CC1 | 118.5% |
| O=C1CC(c2cccs2)Cc2[nH]c(=O)c(C(=O)NC3CCCC3)cc21 (configuration not stated) | 7.726% |
| CCN1CCC(CC(=O)NCc2cc(C)nn2C)CC1 | -11.94% |
| COc1cc(F)cc(CNC(=O)Nc2ccn(CC(F)F)n2)c1 | -8.907% |
| N#CCCNC(=O)CSc1cc(F)ccc1F | 8.044% |
| Cc1nn(C)c(Cl)c1C1CCCN1c1ncnc2[nH]ccc12 (configuration not stated) | -15.05% |
| O=C(c1ccc(-c2nc[nH]n2)cc1)N1CCOC(C(F)(F)F)C1 (configuration not stated) | 16.44% |
| COc1ccc(C(=O)N2CCN(CCO)CC2)c(F)c1 | 102.7% |
| COc1ccccc1C(=O)NC(C)CC(=O)O (configuration not stated) | 5.398% |
| COc1ccc(S(=O)(=O)NCC(C)(O)c2cccs2)cc1Cl (configuration not stated) | 0.9761% |
| COCCN(CC1CCCN(C2Cc3ccccc3C2)C1)C(=O)CO (configuration not stated) | -6.477% |
| COCc1nnc(NC(=O)CN2C(=O)c3ccccc3NC2C(C)C)s1 (configuration not stated) | 107.7% |
| O=C1CC2(CCN(Cc3ccoc3)C2)CN1c1ccc2c(c1)OCO2 (configuration not stated) | 2.94% |
| CCC1CN(C(=O)Nc2cnc3c(cnn3C(C)C)c2)CCO1 (configuration not stated) | 6.429% |
| CCC(CO)N(Cc1cccs1)C(=O)Cc1ccc(O)cc1 (configuration not stated) | 12.13% |
| COCCN(C)C[C@@H]1CCC[C@@H]2CN(c3ncccn3)C[C@@H]21.O=C(O)C(F)(F)F | -1.943% |
| CN(c1ccncn1)C1CC2(CCN(C(=O)c3ccsc3)C2)C1 (configuration not stated) | 9.271% |
| Cc1cnc(N2CCCn3c(nnc3Cn3cccn3)C2)nc1 | -6.744% |
| COc1ccc(CN2CCCC2)cc1Oc1cccc(C#N)n1 | 4.454% |

| Compound | Percent Effect |
| --- | --- |
| CCN1CC(C(=O)NCc2cccc(SC)c2)CC1=O (configuration not stated) | -13.72% |
| CN1CCC/C1=N\S(=O)(=O)c1ccc(NC(=O)Cc2cccs2)cc1 | 91.75% |
| O=C(CCn1cncn1)N1C[C@H]2CC[C@@H]1CN(Cc1ccncc1)C2 | 5.769% |
| CCc1ccc(O)c(C(=O)N2CCN(CC(=O)N(C)C)CC2)c1 | 4.973% |
| Cc1cccc(-c2ccc(C(=O)NCC3CCCOC3)c(=O)[nH]2)c1 (configuration not stated) | 108.2% |
| Cc1nc(C)n(CC2CCCN2CC(=O)Nc2cc(C(C)C)no2)n1 (configuration not stated) | -1.165% |
| CC(C)(O)CCc1cccc(C(=O)N2CCC[C@H]2CN2CCCC2)c1 | 96.29% |
| CC(C)NC(=O)N1CCC2(CC1)NC(=O)CC2c1ccncc1.O=C(O)C(F)(F)F (configuration not stated) | -5.587% |
| C=C(C)COc1cccc(C(=O)N(C)Cc2cc(CC)no2)c1 | -19.24% |
| COCC(NC(=O)c1ccc(O)nc1)c1ccc(C)o1 (configuration not stated) | 3.678% |
| CCC(CO)N(Cc1ccccn1)C(=O)c1ccc(=O)[nH]c1 (configuration not stated) | 7.999% |
| COc1cccc(CN(C)C(=O)CN2CCN(CCO)CC2)c1 | -4.711% |
| CC(C)Cn1c2c(ccc1=O)CC(NC(=O)c1ccsc1)CC2 (configuration not stated) | -16.59% |
| O=C(CSc1ccc(F)cc1)NS(=O)(=O)c1ccc2c(c1)OCCO2 | -12.15% |
| COCC(=O)NCCn1nc(-c2cc(C)oc2C)ccc1=O | 96.68% |
| CC(=O)N1CCC(CSCc2ccco2)CC1 | -2.113% |
| CC(=O)N1CCO[C@@H]2CN(S(=O)(=O)c3cccnc3)C[C@@H]2C1.O=C(O)C(F)(F)F | 105.8% |
| CCn1c(C2CCN(C(=O)c3cc(Cl)no3)CC2)nn(C)c1=O | 81.76% |
| Cc1cnc(NS(=O)(=O)c2cccc(C#N)c2)s1 | -4.999% |
| N[C@H]1CN(C(=O)c2cnc3cc(Cl)ccc3c2O)C[C@@H]1C1CC1 | 6.977% |
| Cc1noc(C)c1CN1CCO[C@H]2CN(Cc3cccc(F)c3)C[C@H]21.O=C(O)C(F)(F)F.O=C(O)C(F)(F)F | 84.77% |
| CC(NC(=O)NCCCn1ccnc1)c1ccc2c(c1)CCC(=O)N2 (configuration not stated) | -10.33% |
| Cc1ccc(CN2C(=O)CC[C@]23CC[C@@H](NC2CCOC2)CC3)cc1.O=C(O)C(F)(F)F (some centres not stated) | -29.75% |
| COc1cccc(N2CCN(C(=O)[C@H](O)C3CCCCC3)CC2=O)c1 | -19.32% |

| Compound | Percent Effect |
| --- | --- |
| COCCc1noc(CNC2CCCN(c3cccnn3)C2)n1 (configuration not stated) | 6.075% |
| Cn1cnc(S(=O)(=O)NCC2(O)CCc3ccccc32)c1 (configuration not stated) | -54.8% |
| COc1ccnc(CNc2nc(C)nc3ccsc23)c1 | -33.44% |
| COCc1ccccc1C(=O)NCC(O)c1ccccc1F (configuration not stated) | -8.064% |
| CCOC(C)C(=O)NCc1ccc(N(C)C)cc1 (configuration not stated) | 106.9% |
| COCCNC(=O)[C@H]1C[C@@H]2CCN(Cc3nccs3)C[C@H]2O1.O=C(O)C(F)(F)F | 2.995% |
| Cc1cc(F)cc(S(=O)(=O)NCCCN2CCC(O)CC2)c1 | 17.75% |
| Cc1nc(C2CCCN(C(=O)c3scnc3C)C2)no1 (configuration not stated) | -0.5479% |
| CCN1C(=O)CC[C@@H]2N(C(=O)CCn3nccc3C)CCCC[C@@]21C | 96.02% |
| CC(=O)N1CCC2(CC1)CN(C(=O)C1CC1)c1ccc(F)cc12 | -23.77% |
| CCNC(=O)C(C)Oc1ccc(N(C)S(C)(=O)=O)cc1 (configuration not stated) | 35.45% |
| CCn1c(CN(C)C)nnc1C1CCN(Cc2cccc(OC)c2)CC1 | 12.38% |
| COCC1CN(Cc2ccc(OC)cc2)Cc2nn(C)cc21.O=C(O)C(F)(F)F (configuration not stated) | -23.14% |
| CC(C)N1C[C@@H](CO)[C@H](c2ccccc2)S1(=O)=O | 103.9% |
| COc1ccc(CN2CCOC[C@H](OCC(=O)N(C)C)C2)cc1 | -7.108% |
| Cc1nc[nH]c1C(=O)N1CCCC2(CN(C)C(=O)O2)C1 (configuration not stated) | -29.59% |
| Cc1nc(CN(C)C2CCN(Cc3ccc(Cl)s3)C2)no1 (configuration not stated) | 99.87% |
| COC1COC2(CCN(C(=O)c3cscn3)CC2)C1 (configuration not stated) | -7.766% |
| COC(=O)CN1CCN(c2nc3c(s2)c(C)nn3C)C(C)C1=O (configuration not stated) | -10.29% |
| Cc1ccc(-c2cc(N)c(=O)n(CC(=O)NC3CCCCC3)n2)s1 | -5.352% |
| CC(NC(=O)CCOc1ccccc1Cl)c1nnc2n1CCC2 (configuration not stated) | 1.83% |
| COc1ccc(C)cc1CN1CCC(c2cc3ncccc3cn2)CC1.Cl | 107% |
| Cn1nccc1-c1cnc2n1CCNC21CCN(C(=O)C2(C)CC2)CC1 | 92.03% |
| CNc1cc(C2CCCN2C(=O)c2ccc3oc(=O)n(C)c3c2)ccn1 (configuration not stated) | -0.2257% |
